What is called inhibition is the change of the read-out against control, counted positive when it falls.

Out of some 330,000 compounds screened, about 10,000 (3%) were called active. For the sample, actives were picked, then their nearest neighbours and some compounds at random. Values without a mark were called inactive.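 The calls were made as follows: active = inhibition of at least 50% at 8 µM in the primary screen; inactive = the rest.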

For this assay, the target named is Protein Mdm4 (Homo sapiens) + E3 ubiquitin-protein ligase Mdm2 (Homo sapiens) (UniProt O15151+Q00987). Briefly: disruptors of Mdm2/MdmX RING complex – cell-based, luminescence, split luciferase, SaOS-2, uHTS, primary screen (AID 485346). The conditions noted are these: SaOS-2 split-luciferase Mdm2/MdmX complementation, at 8 µM, stronger effect = higher value.
Protein Mdm4 (Homo sapiens) + E3 ubiquitin-protein ligase Mdm2 (Homo sapiens), sequence (O15151 whole entry, looked up): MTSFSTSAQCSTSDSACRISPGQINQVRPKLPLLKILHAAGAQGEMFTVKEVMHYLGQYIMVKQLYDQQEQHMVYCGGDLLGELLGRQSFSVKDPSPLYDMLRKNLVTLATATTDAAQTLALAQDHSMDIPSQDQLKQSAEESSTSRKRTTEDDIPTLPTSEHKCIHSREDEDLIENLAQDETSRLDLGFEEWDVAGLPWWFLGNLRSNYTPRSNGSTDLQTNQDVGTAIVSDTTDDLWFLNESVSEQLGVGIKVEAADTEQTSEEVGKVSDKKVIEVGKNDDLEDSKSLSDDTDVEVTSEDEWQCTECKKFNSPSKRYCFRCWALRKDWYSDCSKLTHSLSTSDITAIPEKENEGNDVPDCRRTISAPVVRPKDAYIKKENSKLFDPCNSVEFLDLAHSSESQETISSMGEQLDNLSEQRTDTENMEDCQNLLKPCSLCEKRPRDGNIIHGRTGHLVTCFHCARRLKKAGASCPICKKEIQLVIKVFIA
Protein Mdm4 (Homo sapiens) + E3 ubiquitin-protein ligase Mdm2 (Homo sapiens), sequence (Q00987 whole entry, looked up): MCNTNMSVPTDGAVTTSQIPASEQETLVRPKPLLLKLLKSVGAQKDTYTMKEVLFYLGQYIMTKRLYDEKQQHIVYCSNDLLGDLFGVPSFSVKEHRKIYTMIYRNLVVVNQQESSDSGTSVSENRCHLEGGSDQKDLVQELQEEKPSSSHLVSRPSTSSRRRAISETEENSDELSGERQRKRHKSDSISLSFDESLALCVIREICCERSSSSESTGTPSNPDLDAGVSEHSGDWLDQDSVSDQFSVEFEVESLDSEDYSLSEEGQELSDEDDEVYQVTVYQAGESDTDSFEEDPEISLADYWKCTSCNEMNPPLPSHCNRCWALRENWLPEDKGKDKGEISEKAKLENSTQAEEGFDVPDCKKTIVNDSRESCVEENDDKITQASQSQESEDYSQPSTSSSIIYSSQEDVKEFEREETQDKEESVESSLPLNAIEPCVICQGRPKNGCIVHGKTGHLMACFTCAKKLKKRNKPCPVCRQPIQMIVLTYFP
As for `Cn1nccc1NS(=O)(=O)c1ccc(F)cc1`, the inhibition is -11.5%.
Regarding `Cc1ccc(-c2cccc([C@H]3[C@@H]4C=CC[C@@H](C)[C@@H]4C(=O)N3Cc3ccccc3)c2)cc1`, the inhibition is 69.8% (active).
The figure for `Cc1ccc(C(=O)Nc2nnc(-c3ccncc3)s2)o1` is -5.65%; for `Cn1c2ccccc2c(=O)c2c(=O)n(Cc3ccco3)c(COc3ccccc3)nc21` it is 33.8%.
The figure for `CC(C)(C)n1ncc2c(=O)n(Cc3c(Cl)cccc3Br)cnc21` is 10.5%; for `O=C(CCNc1n[nH]c(=O)[nH]c1=O)N/N=C\c1ccc(Br)cc1` it is 9.18%.
In the case of `COc1ccc(Cn2c(=S)[nH]c3cc(C(=O)N4CCCCC4)ccc3c2=O)cc1`, the inhibition was 14.8%.
The figure for `CN(Cc1ccccc1)CC(O)COc1ccc(CNCc2cc3ccccc3s2)cc1` (stereo not given) is 51.9% (active); for `Cc1cc(C)c(NC(=O)C[N+](C)(C)CC(O)COc2cccc3ccccc23)c(C)c1` (stereo not given) it is 12.6%; for `CCOC(=O)C1CCN(C(=O)c2ccccc2N(C)S(=O)(=O)c2ccccc2)CC1` it is -12.4%.
As for `Cc1[nH]c(=O)c(C(=O)/C=C/c2ccccc2)c2c1CCCC2`, the figure is 70.9% (active); as for `Cc1nnc(Nc2ccccc2F)s1`, 1.11%; as for `CN(Cc1ccccc1)S(=O)(=O)c1nnc(NC(=O)c2ccccc2F)s1`, -3.09%.
The figure for `O=c1c(/C=N/O)coc2ccc(Cl)cc12` is 9.78%; for `CC(C)Oc1ccc(C(=O)NCC(=O)Nc2ccc3c(c2)CCC3)cc1` it is -15.9%; for `CCOC(=O)c1c(-c2ccc(C)cc2C)csc1NC(=O)CSc1nnnn1C` it is 73.7% (active).
For the compound `Cc1ccc2c(cnn2C(=O)CCC(=O)NC2CCCC2)c1`, the inhibition was 7.95%.
As for `CC(C)(C)C(=O)NC1CC2CCCC(C1)N2C(=O)Nc1ccccc1F` (stereo not given), the figure is -1.01%.
For the compound `CNC(=O)C1CC(=O)N(c2ccc(OCC(=O)Nc3ccccc3C)cc2)C1` (stereo not given), the inhibition was 10.1%.
As for `COc1ccc2sc(-c3ccccc3OC)c(-c3ccc(OCCN4CCCC4)cc3)c2c1`, the figure is 73.2% (active); as for `C[C@@H]1CN([C@@H](C)CO)C(=O)c2cccc(NS(=O)(=O)c3ccc(F)cc3)c2O[C@H]1CN(C)C(=O)NC1CCCCC1`, -2.62%.
As for `COc1cc(C(C)=O)ccc1OC(C)C(=O)Nc1ccc(S(=O)(=O)N2CCCC2)cc1` (stereo not given), the figure is 9.67%; as for `Nc1nonc1-n1nnc(C(=O)N/N=C\c2ccncc2)c1CN1CCCCC1`, 3.58%; as for `c1ccc2c(NCC3CCCO3)nc(-c3ccncc3)nc2c1` (stereo not given), -16.8%.
The figure for `CC(C)C(=O)Nc1cccc(C(=O)Nc2ccc3c(c2)OCO3)c1` is -105%; for `CCCCCN(C(=O)CCC(=O)OCC(=O)NC1CCC(C)CC1)c1c(N)n(CCCC)c(=O)[nH]c1=O` (stereo not given) it is -18.6%; for `CSc1nc(N(C)NC(=O)c2cccc(C)c2)c2ccccc2n1` it is 63% (active).
`CC(=O)Nc1ccc(S(=O)(=O)NCC(=O)OCc2cc(=O)oc3ccc4ccccc4c23)cc1`: the inhibition is -8.78%.
As for `COc1cc(NC(=O)c2ccccc2NS(=O)(=O)c2ccc(Cl)s2)cc(OC)c1`, the figure is 85.1% (active); as for `COc1ccc(OCC(=O)NNC(=O)C2CCC2)cc1`, 4.55%; as for `CCN(c1ccccc1)S(=O)(=O)c1ccc(C(=O)Nc2nccs2)cc1`, -12.4%.
The figure for `CCCCCNC(=O)c1cccnc1SCC(=O)Nc1ccccc1OC` is 1.51%; for `COc1cccc2sc(N(CCCN(C)C)C(=O)C(c3ccccc3)c3ccccc3)nc12` it is 92.5% (active).
In the case of `O=C(CSc1nnc(CNC(=O)c2ccc(F)cc2)o1)Nc1ccc2c(c1)OCO2`, the inhibition is 5.86%.
As for `CCN(CC)c1ccc(NC(=O)CCc2nnc3ccc(N4CCCCC4)nn23)c(C)c1`, the figure is 15.3%.
The figure for `CCC(c1nnnn1Cc1ccco1)N(CCc1ccccc1)Cc1cc2cccc(C)c2[nH]c1=O` (stereo not given) is 12.5%.
As for `Cc1c(NC(=O)Nc2ccccc2Cl)sc(=S)n1C`, the inhibition is -28%.
As for `Cc1nc(-c2ccc(Cl)cc2)sc1C1(C)CC(c2ccc(Br)cc2)=NO1` (stereo not given), the figure is 4.57%.
`CCOc1cc(NC(=S)NCc2ccco2)c(OCC)cc1NC(=O)c1ccco1`: the inhibition was 9.15%.
As for `CCN(CC)C(=O)CC(c1ccc2c(c1)OCO2)c1c(OC)cc(OC)c2c(-c3ccccc3)cc(=O)oc12` (stereo not given), the figure is 13%; as for `C=CCC[C@H](Cc1ccc(F)cc1)C(=O)OC[C@H](C)NC(=O)[C@H](CC=C)CC(=O)N(CCO)Cc1ccccc1`, -2.85%.
`CC(=O)N1CCN(C(=O)Nc2cccc(C(F)(F)F)c2)CC1`: the inhibition was -7.17%.
As for `Cc1cc(C)nc(NC(=O)/C=C/c2ccc(Cl)cc2)n1`, the figure is 6.82%; as for `Cc1cc(C(=O)COC(=O)CNC(=O)c2ccc(F)cc2)c(C)n1Cc1ccco1`, 56.9% (active); as for `Nc1nnn(CC(=O)N/N=C/c2ccccc2)n1`, 14.3%.
The figure for `COC(=O)C1=C(Nc2ccc(C)cc2)C=C(C)C(C(=O)OC)C1c1ccc(F)cc1` (stereo not given) is 50.9% (active); for `Cc1cc(C)n2nc(C(=O)Nc3cccc(S(=O)(=O)N4CCOCC4)c3)nc2n1` it is 7.78%; for `C#CCOCCOCCOCCNc1nc(N2CCN(C(=O)CCCCCCCCCCNC(=O)Cn3cc(CCCCCN)nn3)CC2)nc(N2CCN(C(=O)CCCCCCCCCCNC(=O)[C@H](CO)n3cc(CCCSC)nn3)CC2)n1` it is 11.3%.
The figure for `O=C(NC1CCc2ccccc21)C12CN(Cc3ccccc3)CC1C(c1cccc([N+](=O)[O-])c1)=NO2` (stereo not given) is 0.069%.
As for `c1ccc(-c2cc(-c3ccccc3)[nH]n2)cc1`, the inhibition is -145%.
The figure for `C=CCn1c(C23CC4CC(CC(C4)C2)C3)n[nH]c1=S` is 9.22%; for `CC(=O)c1ccc2c(c1)c1ccccc1n2CC(C)C` it is 47.4%.
The figure for `CCCCCCCCn1c2c(c(=N)c3c1CCC3)CCCC2` is 87% (active); for `CCCN(CCC)c1c([N+](=O)[O-])c(=O)oc2ccccc12` it is -1.56%; for `C=CCSc1ccc(S(=O)(=O)N2CCN(C)CC2)cn1` it is 13.1%.
As for `Cc1ccc(S(=O)(=O)N(C)C)cc1NC(=O)/C=C/c1cccs1`, the figure is 30.7%.
For `COc1ccc(NC(=O)c2cccc3c2C(=O)N(CC2CCCO2)C3)cc1OC` (stereo not given), the inhibition was -24.7%.
The figure for `O=C(/C=C/Sc1ncn[nH]1)c1ccc(Cl)cc1` is 97.6% (active); for `CCOCCCNC(=O)C1(O)c2cc(Br)ccc2NC(=O)N1c1ccc(C)c(C)c1` (stereo not given) it is 18.7%; for `CC(NC(=O)c1ccco1)C(=O)Nc1nc(-c2ccccn2)cs1` (stereo not given) it is 21.9%.

(Values after PubChem BioAssay AID485346 (Sanford-Burnham Center for Chemical Genomics, 2010).)
